High-throughput results deposited in PubChem BioAssay by National Center for Advancing Translational Sciences (NCATS).
Compounds with a hit are over-represented: about 14% of the library has one in this group of screens.
Giardia FBPA inh: Giardia lamblia aldolase inhibition. 290,000 compounds, 0.71% hits. A8B2U2. Potency, µM (titrated, usually from 59.6 µM), for inactives: at the highest dose activity, negative = inhibition, most hits filed as inhibitors. purified Giardia FBPA. AID 2451; also: potency is read from the fitted curve at half-maximal effect; % is scaled to controls: 0 for no effect and ±100 for the full control effect; nearly all actives have a fitted effect of over 55% in size
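Giardia FBPA (40 nM reagent) was preincubated 10 min at RT with compound (up to 57.5 uM final), then substrate plus GAPDH/TPI/NAD/arsenate coupling system with diaphorase/resazurin was added; resorufin fluorescence (525/598 nm) was read after 20 min.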
NS1 function inh: inhibitors of influenza NS1 protein function | 270,000 compounds, 0.4% hits | Potency, µM (doses to about 46.1 µM), without a hit: at the top dose activity, positive = more growth | AID 2326; calls by dose curve; also: potency is read from the fitted curve at half-maximal effect; actives are rising curves; nearly all actives have a fitted effect of over 50% in size
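OD600 was taken as the measure of yeast growth restored by compound in an NS1-expressing S. cerevisiae strain. Cells had been washed out of glucose medium and diluted 1:100 into galactose -URA medium, pH 6.0.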
Cycloheximide cs: affects cycloheximide protein synthesis inhibition readout, counter-screen; cell reporter, cycloheximide protein synthesis inhibition counterscreen; max response, %; 300,000 compounds, 12% hits; in the data active = max response mostly above about 13%, no sharp cut-off; inactive = mostly below about 14%; also: read at 38.3 µM for the half of the compounds with a filed dose; 0% is about no effect
Shiga inhibitor: inhibitors of Shiga toxin in Vero cells | 290,000 compounds, 9.2% hits | AID 2315 | Vero cells, Shiga toxin protein synthesis inhibition reporter | inhibition, % at 38.7 µM; in the data active = inhibition mostly above about 28%, no sharp cut-off; inactive = mostly below about 43%; also: 0% is about no effect
LmPK inhibitor: LmPK (Leishmania mexicana) enzyme inhibition | 290,000 compounds, 0.37% hits | AID 1721 | Potency, µM (doses to about 57.5 µM), for inactives: at the highest dose activity change, negative = inhibition, actives largely listed as inhibitors | Q27686 | purified LmPK, Kinase-Glo ATP luminescence, 1 h; also: potency is read from the fitted curve at half-maximal effect; % is scaled to controls: 0 for no effect and ±100 for the full control effect
Target sequence (Q27686 whole entry, looked up): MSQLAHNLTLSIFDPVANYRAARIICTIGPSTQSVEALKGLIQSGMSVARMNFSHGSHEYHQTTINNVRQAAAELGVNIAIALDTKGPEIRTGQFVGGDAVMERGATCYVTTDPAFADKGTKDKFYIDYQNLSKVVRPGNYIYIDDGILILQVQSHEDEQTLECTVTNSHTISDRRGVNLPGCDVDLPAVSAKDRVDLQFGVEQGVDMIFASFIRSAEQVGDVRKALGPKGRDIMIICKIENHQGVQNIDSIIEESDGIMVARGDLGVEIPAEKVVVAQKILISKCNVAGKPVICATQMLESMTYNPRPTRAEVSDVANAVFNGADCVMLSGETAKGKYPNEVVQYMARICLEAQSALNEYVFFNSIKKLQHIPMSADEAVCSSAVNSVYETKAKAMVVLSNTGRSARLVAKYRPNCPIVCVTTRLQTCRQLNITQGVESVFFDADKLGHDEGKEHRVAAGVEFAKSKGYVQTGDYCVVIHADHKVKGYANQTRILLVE
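Purified LmPK (0.1 nM) with 0.5 mM PEP and 0.1 mM ADP in imidazole buffer pH 7.2 with MgCl2/KCl, 1 h at room temperature. ATP formed was read by luciferase luminescence and normalized to no-enzyme and uninhibited controls.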
* hit, by the source's call; ? = inconclusive; . = not tested or not shown; + = active, no number; [ ] = dose if it differs, or a comment. Unless noted, calls follow the shape of the dose curve; as a rule, active = well fitted curve in the direction sought with a large enough effect; inconclusive = small, poorly fitted or top-dose-only effect, or another doubt; inactive = no such curve, though single readings can be large; an effect the other way counts as inactive or inconclusive.

SMILES	Giardia FBPA inh	NS1 function inh	Cycloheximide cs	Shiga inhibitor	LmPK inhibitor
Nn1c(COc2cccc(Cl)c2)nc2ccccc2c1=O	0%	4%	38*	75*	-1%
COc1cccc(N=Nc2c(N)[nH][nH]c2=O)c1	-1%	17%	55*	59*	-22%
CCN(CC)c1ccc(/C=N/NC(=O)CNC(=O)c2ccc3c(c2)OCCO3)cc1	8%	-15%	6	-10	2%
Cc1cc(C)nc(N/N=C/c2ccccc2OCc2ccc([N+](=O)[O-])cc2)n1	-26%	-1%	13	59*	1%
O=C(Oc1ccc(C(=S)N2CCCCC2)cc1)c1ccccc1	-20%	-3%	-2	15	2%
Cc1ccc(C)c(CSCc2nc3ccccc3[nH]2)c1	1%	-44%	4	-1	2%
O=C(NCCCN1CCOCC1)c1cc(-c2ccc(Br)cc2)on1	8%	-5%	14	21	1%
CC(C)c1ccc(CNc2ccc3c(c2)ncn3C)cc1	15%	-9%	60*	104*	-2%
CCOc1ccc(N=Nc2c(=O)[nH]n3c(=O)cc(C)[nH]c23)cc1	-14%	-1%	10	3	14µM*
Nc1c(N=Nc2ccccc2F)c(=O)[nH]n1-c1ccccc1	-8%	-18%	44*	63*	-6%
O=c1c(-c2cccs2)nc2cncnc2n1Cc1ccc(F)cc1	10%	.	.	.	.
CN(C)[C@@H]1C(=O)C(C(N)=O)=C(O)[C@]2(O)C(=O)C3=C(O)c4c(O)cccc4[C@](C)(O)[C@H]3C[C@@H]12	.	15%	.	.	.
O=C(N/N=C/c1c(F)cccc1Cl)C(=O)N1CCCCCC1	.	-2%	1	-12	-12%
O=C1C(CCC(O)c2ccc(F)cc2)C(c2ccc(O)cc2)N1c1ccc(F)cc1 (centres undefined)	-5%	.	.	.	.
Nc1c(-c2ccccc2)cnc2c(-c3ccccc3)cnn12	4%	-7%	52*	130*	0%
CC(C)CC1OC(=O)C2=CCCCC21 (centres undefined)	-2%	.	8	-9	.
COC(=O)Oc1ccccc1C(=O)O	3%	.	.	.	.
NC(=O)C1CCN(c2ncnc3c(-c4ccccc4)nsc23)CC1	9%	-14%	50*	51*	6%
Clc1ccc(-c2cn3ccccc3n2)cc1	-10%	-41%	37*	40*	-3%
O=C(Nc1nc2c(F)cc(F)cc2s1)c1ccc([N+](=O)[O-])o1	-18%	-10%	26*	50*	-4%
C#CCOCCOCCOCCNc1nc(N2CCN(C(=O)[C@H](CCCCN)n3cc([C@@H](N)CC(C)C)nn3)CC2)nc(N2CCN(C(=O)[C@H](Cc3ccc(O)cc3)n3cc([C@@H](N)CC(C)C)nn3)CC2)n1	0%	3%	-1	-6	-1%
CN1CCN(CCCCC(=O)c2ccccc2)CC1	-7%	-4%	-1	24	-6%
CC(C)(C)c1ccc(Cn2c(=O)cnc3ccccc32)cc1	0%	10%	38*	90*	0%
Cc1ccc(C(=O)c2cc3c(cc2[N+](=O)[O-])OCCO3)cc1	5%	-5%	16*	35	0%
C/C=C/OC(=O)NC(c1ccccc1)[C@]1(C(C)=O)CCOC1=O (some centres undefined)	-2%[12.9 µM]	.	.	.	.
SMILES	Giardia FBPA inh	NS1 function inh	Cycloheximide cs	Shiga inhibitor	LmPK inhibitor
COc1ccc(C(=O)OCC(=O)Nc2sccc2C(N)=O)cc1OC	2%	2%	9.3*	8	0%
OC(CNC1CCCC1)COCCOc1ccc(Br)cc1 (centres undefined)	1%	-1%	-2	2	0%
S=C(NCCc1c[nH]c2ccccc12)NC1CCCC1	0%	7%	23*	37	4%
S=C(Nc1ccccc1)Nc1ccc(Cl)cc1Cl	?	10%	29*	139*	3%
CCOC(OCC)c1cn(Cc2ccc(C(=O)c3ccccc3)cc2)nn1	12%	-9%	-4	-10	1%
COc1ccc2c(C)cc(N3CCN(c4ccc(F)cc4)CC3)nc2c1	0%	-4%	-3	-5	0%
COc1ccc(C(=O)N2CCC3(CC2)CCN(c2ccncc2)CC3)cc1	4%	.	.	.	.
COCCCNC(=O)CN1C(=O)/C(=C/c2ccccc2)Sc2ccccc21	0%	-34%	-3	3	7%
CN(C)c1ccc(NC(=O)Nc2cccc3ccccc23)cc1	-8%	13%	36*	77*	-5%
CCOc1ccc(-c2nc(C#N)c(NCC3CCCO3)o2)cc1 (centres undefined)	-4%	-78%	13	28	2%
COc1ccccc1C(=O)Nc1ccc2c(c1)OCCO2	-11%	-35%	41*	85*	?
CCC1(c2ccc(Cl)cc2)NC(=S)N(c2ccc(C)c(C)c2)N1 (centres undefined)	5%	1%	-3	11	-5%
Cc1ccc(NC(=S)NNC(C)(C)C)cc1	3%	-40%	34*	41*	2%
NC(=O)SCC(=O)Nc1ccc2ncccc2c1	.	9%	.	.	.
Cc1ccc(SCc2cc(=O)n3[nH]c(C)nc3n2)cc1	-15%	-4%	-1	-7	-3%
NC1=NCCCC1	10%	.	.	.	.
COc1ccc(COC(=O)N/N=C2/C[C@@H](O)[C@@H](O)[C@@H]3[C@@H]4C(=O)N(C[C@@H]5CCCO5)C(=O)[C@H]4CC[C@@H]23)cc1	3%[12.9 µM]	.	.	.	.
O=C(NCCCn1ccnc1)c1cc2c(ccc3ccccc32)o1	0%	.	31*	68	5%
Cc1ccc(C)c(NC(=O)CCN2CCC(C)CC2)c1	-1%	-2%	-2	-16	-2%
O=C1C(c2ccnc3ccccc23)=C(O)c2ccccc21	-3%	1%	47*	+	?
Cc1cccc(/C(N)=N/OC(=O)Cc2cccc3ccccc23)c1	-4%	-50%	20*	28	1%
NC(=O)Nc1ccc(C(=O)OCC(=O)NC2CCCCC2)cc1	4%	5%	17	48	1%
Cc1cccc(OCc2nc3ccccc3c(=O)n2N)c1	3%	-63%	47*	72	-20%
CC(=O)Nc1cccc(/C(C)=N/Nc2nc3ccccc3s2)c1	-9%	-10%	39*	113*	14%
CCn1c(=O)c(=O)[nH]c2cc(C(=O)N(C)Cc3ccc(OC)c(F)c3)ccc21	1%	11%	-6	-3	2%
C=CCOc1ccc(CNc2nccs2)cc1OC	0%	5%	26*	22*	0%
